# Most compounds without a hit are left out; they make up all but 4% or so of the library.
# FBA Mtb inh: inhibits M. tuberculosis FBA enzyme; AID 588726; inhibition, % at 1 µM; actives 2.3% (n = 360,000); P9WQA3; purified M. tuberculosis FBA, fluorescence read-out; in the data active = inhibition above about 27%;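 also: 0% = vehicle and 100% = reference inhibitor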
# GDH-TPI counter: inhibits GDH-TPI coupling enzymes, artifact for Mtb FBA screen; GDH-TPI coupled enzyme counterscreen, NADH absorbance; inhibition, % at 4.8 µM; AID 588335; actives 1.2% (n = 360,000); in the data active = inhibition above about 30%;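 also: 0% = DMSO wells and 100% = wells lacking the enzyme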
# Rv3671c inh: inhibits the M. tuberculosis serine protease Rv3671c | P9WHR9 | inhibition, % at 5.96 µM | actives 0.048% (n = 320,000) | AID 2606; in the data active = inhibition above about 38%;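 also: extracellular domain of Rv3671c used as enzyme; 0% = enzyme with DMSO and 100% = no enzyme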
# Mtb UGM inh: Mtb UDP-galactopyranose mutase inhibition; P9WIQ1; purified UGM, fluorescence polarization probe displacement; inhibition, % at 10 µM; actives 0.06% (n = 320,000); in the data active = inhibition above about 10%, passing the limit was not always enough
# Target sequence (P9WIQ1 whole entry, looked up): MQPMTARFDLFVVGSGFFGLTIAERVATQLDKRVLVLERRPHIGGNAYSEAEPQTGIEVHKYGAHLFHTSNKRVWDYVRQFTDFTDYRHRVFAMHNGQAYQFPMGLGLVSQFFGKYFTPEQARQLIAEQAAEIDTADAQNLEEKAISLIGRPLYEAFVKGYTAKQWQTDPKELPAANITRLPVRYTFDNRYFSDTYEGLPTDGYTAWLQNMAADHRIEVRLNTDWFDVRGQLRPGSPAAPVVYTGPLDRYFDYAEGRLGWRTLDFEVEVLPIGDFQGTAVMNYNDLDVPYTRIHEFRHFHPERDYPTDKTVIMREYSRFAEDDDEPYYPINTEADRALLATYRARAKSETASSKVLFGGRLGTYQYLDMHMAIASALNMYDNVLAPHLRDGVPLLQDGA
# RecA intein inh: inhibitors of M. tuberculosis RecA intein splicing; P9WHJ3; cell-free RecA intein splicing, fluorescence; inhibition, % (concentration not given with the values); actives 0.75% (n = 290,000); AID 2221; in the data active = inhibition above about 30%;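 also: 0% = vehicle wells and 100% = reference inhibitor control wells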
# Mtb betalactam: beta-lactam sensitization of Mtb H37Rv; M. tuberculosis H37Rv growth with meropenem, percent inhibition; inhibition, % at 25 µM; actives 0.27% (n = 330,000); AID 434955; call rule not given here;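 also: growth measured after seven days incubation then overnight dye step; 0% = bacteria only wells and 100% = bacteria with antibiotic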
# Starred values were filed as active, the others as inactive; i = inactive; ? = inconclusive; . = no result given; + = active, no number.
SMILES,FBA Mtb inh,GDH-TPI counter,Rv3671c inh,Mtb UGM inh,RecA intein inh,Mtb betalactam
CCCCN(CCO)c1ncnc2sc(-c3ccccc3)cc12,14,31*,-17,3,0,86
O=C(/C=C/c1ccccc1O)c1ccco1,-4,33*,2,1,0,95
c1ccc(-c2ccnc3ncnn23)nc1,3,6,-6,-1,1,10
Oc1cc2ccccc2cc1-c1n[nH]c(=S)o1,6,18,-1,2,-4,-2
N#CC(=Cc1ccc(O)cc1)C(N)=C(C#N)C#N,10,37*,7,-1,.,0
Nc1ccn([C@@H]2O[C@H](CNC(=O)[C@@H](Cc3cn(COCc4ccccc4)cn3)NC=O)[C@@H](O)[C@H]2O)c(=O)n1,-1,-3,.,.,.,.
Cc1c(C=O)c2ccccn2c1C(=O)c1ccccc1,-3,7,-5,.,2,-5
C=CCn1c(-c2ccc(OC)cc2)nc2nc3ccccc3nc21,144*,31,6,-2,-23,3
Nc1ccc(-c2nc3cc(N)ccc3n2CCO)cc1,+,14,-4,0,-3,-13
CC(NC(=O)c1ccc(OC2CCN(C(=O)c3cccnc3)CC2)cc1)C1CC1 (stereo unspecified),2,-4,-8,-1,-1,-1
Cc1c(CC(=O)N[C@H](C(=O)O)C(C)C)c(=O)oc2cc3c(cc12)CCC(C)(C)O3,153*,23,.,0,1,-2
Cc1cc(C)cc(S(=O)(=O)c2cnc3ccccc3n2)c1,-1,-5,4,-1,32*,0
Cc1c(CC(=O)NC(C)C)c(=O)oc2cc3c(cc12)CCC(C)(C)O3,+,22,-6,-1,1,-1
CCOC(=O)c1sc(=S)n(C)c1NC(=O)c1ccccc1,-2,36*,-4,0,1,5
Cc1ccc(NC(=O)Cn2c(=O)cnc3ccccc32)cc1S(=O)(=O)N1CCOCC1,9,22,4,-2,.,3
COC(=O)CC1=NN(c2ccc(OC)cc2)C(=O)C1,-5,8,-56,3,72*,1
COc1cc(N=C2C(=O)N3c4c(cccc42)C(C)=CC3(C)C)cc(OC)c1,7,4,15,-2,20,1
Cc1cc(O)cc(O)c1/C=N/NC(=O)c1ccc2c(c1)OCCO2,7,44*,.,.,.,.
COc1ccc(-c2nc3ccccc3nc2-c2ccc(OC)cc2)cc1,10,22,-12,2,2,3
COC(=O)C1=C(c2cccc(OCc3ccccc3)c2)C[C@@H]2CC[C@H]1N2C(=O)NCCOc1ccccc1Cl,0,7,-10,-3,.,-5
CCOc1ccc2oc(C(=O)NCc3ccccc3CN3CCCC3)c(C)c2c1,19,1,-4,0,.,21
COc1ccc(/C=N/Nc2cc(C)nc(-n3nc(C)cc3C)n2)c(OC)c1,0,37*,-6,-3,0,98
CCOC(=O)N1CCN(CC(=O)NC(=O)Nc2ccc3c(c2)OCCO3)CC1,-4,1,.,.,.,.
Cc1ccc2nc(Cc3ccc(N)cc3)[nH]c2c1,1,9,3,1,-1,-5
CCCCC(=O)OCC(=O)N1N=C(c2c[nH]c3ccccc23)C(O)C1c1ccc(OC)cc1 (stereo unspecified),10,14,4,0,4,99
SMILES,FBA Mtb inh,GDH-TPI counter,Rv3671c inh,Mtb UGM inh,RecA intein inh,Mtb betalactam
N#CCCN(C(=O)CN1CCN(S(=O)(=O)c2ccc3c(c2)OCCO3)CC1)c1ccc(F)cc1,0,2,6,-3,.,2
OC(c1ccc(CN2CCCCC2)cc1)c1ncc(-c2ccccc2F)[nH]1 (stereo unspecified),5,-1,.,.,.,.
CCN(CC)CCCNc1oc(-c2ccc(OC)c(OC)c2)nc1C#N,164*,17,-2,0,0,-13
O=[N+]([O-])c1cc(-c2ccc(/C=N/n3cnnc3)o2)ccc1Cl,0,24,-5,-1,10,35
CN1CCN(C2CCN(c3ccc(Nc4nnc(Cl)c(Nc5ccccc5S(C)(=O)=O)n4)c(OC(CF)CF)c3)CC2)CC1,1,13,-3,1,.,2
COc1ccccc1C1C2=C(CC(C)(C)CC2=O)N(CC(=O)O)C2=C1C(=O)CC(C)(C)C2,23,8,3,1,-349,-1
COc1cc(CC(=O)Nc2cccc(C(F)(F)F)c2)cc(OC)c1OC,0,8,-14,4,5,-3
COc1cc2c(cc1OC)-c1cc(NC3CC3)nc(=O)n1CC2,6,37*,1,0,-4,12
CCc1ccc(S(=O)(=O)N/N=C\c2ccc3c(c2)OCO3)cc1,-1,16,1,0,3,-4
Cc1cc(=O)oc2c(C)c(OC(C)C(=O)NCC(O)c3ccccc3)ccc12 (stereo unspecified),20,9,-1,2,-1,2
COC(=O)/C=C/C1=CN(Cc2ccccc2)CCC1=O,-2,61*,3,-1,.,6
Cc1ccc(C(=O)NN=Cc2ccc3c(c2)OCO3)cc1,0,35*,.,.,.,.
O=C(CCN1C(=O)S/C(=C/c2ccccc2)C1=O)Nc1ccc(O)c(C(=O)O)c1,-2,42*,-5,4,4,1
Cn1nc(C(=O)Nc2nc3ccc(S(C)(=O)=O)cc3s2)ccc1=O,-6,61*,-4,-5,2,-2
CC(=O)NC1=C(Nc2ccc(N(C)C)cc2)C(=O)c2ccccc2C1=O,-5,10,-9,0,76*,10
CN(C)c1ccc(/C=[N+](\[O-])C(C)(C)/C=N/O)cc1,-4,1,-1,1,3,6
COC(=O)C1=C(O)/C(=C\c2ccc(OCC(=O)Nc3ccccc3)cc2)N=C1C,-1,3,-4,-2,-2,?
O=C(/C=C/Nc1cccc(C(F)(F)F)c1)c1ccc(Oc2ncccn2)cc1,-1,32*,-7,-1,-4,3
CCN(CC)c1ccc(S(=O)(=O)N2CCCCC2)cc1NC(=O)CSCc1c(C)noc1C,1,-2,.,.,.,.
COc1ccc(N2CCN(c3cc(C(=O)NC4CCCCC4)ncn3)CC2)cc1OC,2,6,.,.,.,.
CN(C)CCNc1oc(COc2cccc(Cl)c2)nc1C#N,2,-1,3,-1,-1,-16
CN(C)C(=O)COc1ccc2cc(-c3ccccc3)c(=O)oc2c1,+,53*,-1,-1,-5,2
COCCNC(=O)c1c(N)n(CCCn2ccnc2)c2nc3ccccc3nc12,132*,16,-19,-1,i,2
Cc1ccc(/C=N/NC(=O)c2ccc(NC(=O)c3ccccc3Cl)cc2)o1,-6,49*,-1,-1,.,4
COc1cc(/C=C2\SC(N3CCCCC3)=NC2=O)cc(OC)c1OC,0,33*,-2,2,0,7
Cc1c(CCO)c(=O)[nH]n1S(=O)(=O)c1ccc(F)cc1,2,4,-9,-1,1,2

# Screening data (PubChem BioAssay)
